Results: PubChem BioAssay AID1159580 (chemical genetic matrix, 2015)
Values joined by “and” are separate entries in the source; they are usually repeats but may differ in a detail not shown here. Identical values can stand only once. The campaign covered roughly 5,500 compounds. About 2,000 (36%) were called active. Inconclusive results (about 18%) are left out. Rule as the data show it: active = normalized growth mostly below about 0.91 (no sharp cut-off); inconclusive = no clear call, values can overlap the other calls; inactive = mostly above about 0.92. The list shows a part of the results.

Assay: chemical genetic growth profiling, strain panel (AID 1159580);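 also: tested at 20 µM; growth read once vehicle control cultures reached saturation at 30 °C; 1 = growth at the plate median or of vehicle wells; lower values mean less growth of the strain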
Conditions: S. cerevisiae deletion strains, growth OD

Measured: normalized growth

CC(CCC(=O)O)[C@H]1CCC2C3CC[C@@H]4C[C@H](O)CC[C@]4(C)C3C[C@H](O)[C@@]21C (some centres not stated)
inactive: locus YAL013W, strain DEP1, active compounds read low 1.01 | locus YAL021C, strain ccr4, active compounds read low 1.02 | locus YAL026C, strain drs2, active compounds read low 0.98 | locus YAL030W, strain snc1, active compounds read low 1.01 | locus YBL061C, strain skt5, active compounds read low 0.983 | locus YBR009C, strain hhf1, active compounds read low 1.03 | locus YBR021W, strain FUR4, active compounds read low 1.04 | locus YBR023C, strain chs3, active compounds read low 0.962 | locus YBR171W, strain sec66, active compounds read low 0.989 | locus YBR229C, strain ROT2, active compounds read low 0.987 | locus YBR231C, strain swc5, active compounds read low 1.02 | locus YBR279W, strain paf1, active compounds read low 0.99 | locus YCL011C, strain gbp2, active compounds read low 0.974 | locus YCL016C, strain dcc1, active compounds read low 0.948 | locus YCL029C, strain bik1, active compounds read low 0.977 | locus YCL069W, strain vba3, active compounds read low 0.972 | locus YCR088W, strain abp1, active compounds read low 0.997 | locus YDL005C, strain med2, active compounds read low 0.987 | locus YDL035C, strain GPR1, active compounds read low 0.998 | locus YDL040C, strain nat1, active compounds read low 0.993 | locus YDL074C, strain BRE1, active compounds read low 1 | locus YDL101C, strain DUN1, active compounds read low 1.01 | locus YDL185W, strain tfp1, active compounds read low 1.02 | locus YDL192W, strain arf1, active compounds read low 1 | locus YDR001C, strain nth1, active compounds read low 0.984 | locus YDR069C, strain doa4, active compounds read low 1.01 | locus YDR101C, strain arx1, active compounds read low 1.01 | locus YDR137W, strain rgp1, active compounds read low 0.894 | locus YDR150W, strain NUM1, active compounds read low 1.01 | locus YDR159W, strain sac3, active compounds read low 0.963 | locus YDR162C, strain NBP2, active compounds read low 0.998 | locus YDR195W, strain ref2 1.01 | locus YDR297W, strain sur2, active compounds read low 1 | locus YDR318W, strain mcm21, active compounds read low 0.981 | locus YDR334W, strain swr1, active compounds read low 0.98 | locus YDR335W, strain msn5, active compounds read low 0.982 | locus YDR388W, active compounds read low 0.996 | locus YDR392W, strain spt3, active compounds read low 0.884 | locus YDR502C, strain sam2, active compounds read low 1.02 | locus YEL003W, strain gim4, active compounds read low 1.03 | locus YEL037C, strain rad23, active compounds read low 0.979 | locus YEL061C, strain CIN8 (second series), active compounds read low 1.01 | locus YEL061C, strain CIN8, active compounds read low 1.01 | locus YER015W, strain faa2, active compounds read low 1 | locus YER016W, strain bim1, active compounds read low 0.975 | locus YER110C, active compounds read low 0.982 | locus YER111C, strain swi4, active compounds read low 1 | locus YER155C, strain BEM2 (second series), active compounds read low 1.06 | locus YER155C, strain BEM2, active compounds read low 1.03 | locus YER167W, strain BCK2, active compounds read low 1.01 | locus YFR010W, strain ubp6, active compounds read low 1.02 | locus YGL078C, strain dbp3, active compounds read low 1.02 | locus YGL086W, strain mad1, active compounds read low 1.02 | locus YGL167C, strain pmr1, active compounds read low 0.999 | locus YGL173C, strain kem1, active compounds read low 0.992 | locus YGL227W, strain vid30, active compounds read low 1.01 | locus YGL240W, strain doc1, active compounds read low 1.01 | locus YGL248W, strain PDE1, active compounds read low 1.03 | locus YGL253W, strain hxk2, active compounds read low 0.955 | locus YGR078C, strain PAC10, active compounds read low 1.08 | locus YGR135W, strain pre9, active compounds read low 1.04 | locus YHR013C, strain ard1, active compounds read low 0.948 | locus YHR027C, strain rpn1, active compounds read low 1 | locus YHR030C, strain SLT2, active compounds read low 1.01 and 1.04 | locus YHR079C, strain IRE1 (second series), active compounds read low 0.981 | locus YHR079C, strain IRE1, active compounds read low 1.05 | locus YHR094C, strain hxt1, active compounds read low 0.991 | locus YHR129C, strain ARP1, active compounds read low 1.02 | locus YHR142W, strain chs7, active compounds read low 0.926 | locus YHR200W, strain rpn10, active compounds read low 1.02 | locus YIL066C, strain RNR3, active compounds read low 0.999 | locus YIL073C, strain SPO22, active compounds read low 1.06 | locus YIL125W, strain kgd1, active compounds read low 0.988 | locus YIR030C, strain dcg1, active compounds read low 1.01 | locus YJL092W, strain hpr5, active compounds read low 0.999 | locus YJL095W, strain BCK1 (second series), active compounds read low 0.991 | locus YJL095W, strain BCK1, active compounds read low 1.04 | locus YJL115W, strain asf1, active compounds read low 0.986 | locus YJL129C, strain trk1, active compounds read low 0.959 | locus YJL134W, strain LCB3, active compounds read low 1.01 | locus YJL154C, strain vps35, active compounds read low 1.01 | locus YJL164C, strain tpk1, active compounds read low 1 | locus YJL166W, strain qcr8, active compounds read low 1.02 | locus YJL168C, strain set2, active compounds read low 0.98 | locus YJL187C, strain SWE1 (second series), active compounds read low 1.04 | locus YJR043C, strain POL32, active compounds read low 1.01 | locus YJR066W, strain TOR1, active compounds read low 0.99 | locus YKL009W, strain mrt4, active compounds read low 0.942 | locus YKL068W, active compounds read low 0.989 | locus YKL085W, strain MDH1 (second series), active compounds read low 0.975 | locus YKL085W, strain MDH1, active compounds read low 0.975 | locus YKL160W, strain elf1, active compounds read low 0.937 | locus YKR001C, strain vps1, active compounds read low 1.01 | locus YKR026C, strain gcn3, active compounds read low 1 | locus YKR091W, strain srl3, active compounds read low 0.988 | locus YLL001W, strain dnm1, active compounds read low 1.01 | locus YLL026W, active compounds read low 1 | locus YLL041C, strain sdh2, active compounds read low 0.994 | locus YLR027C, strain aat2, active compounds read low 0.991 | locus YLR039C, strain RIC1, active compounds read low 0.941 | locus YLR058C, strain SHM2, active compounds read low 1.01 | locus YLR102C, strain apc9, active compounds read low 0.987 | locus YLR113W, strain HOG1, active compounds read low 0.951 | locus YLR221C, strain rsa3, active compounds read low 1.03 | locus YLR258W, strain gsy2, active compounds read low 0.963 | locus YLR262C, strain YPT6 (second series), active compounds read low 0.935 | locus YLR262C, strain YPT6, active compounds read low 0.925 | locus YLR268W, strain sec22, active compounds read low 0.989 | locus YLR320W, strain mms22, active compounds read low 0.998 | locus YLR330W, strain CHS5, active compounds read low 1.01 | locus YLR342W, strain FKS1 (second series), active compounds read low 0.983 | locus YLR342W, strain FKS1, active compounds read low 0.987 | locus YLR357W, strain rsc2, active compounds read low 1.01 | locus YLR370C, strain arc18, active compounds read low 0.972 | locus YLR371W, strain rom2, active compounds read low 0.985 | locus YLR384C, strain iki3, active compounds read low 0.992 | locus YLR418C, strain cdc73, active compounds read low 1.03 | locus YML016C, strain PPZ1, active compounds read low 1.01 | locus YML032C, strain rad52, active compounds read low 1.01 | locus YML120C, strain ndi1, active compounds read low 1.01 | locus YML124C, strain tub3, active compounds read low 1.01 | locus YMR058W, strain fet3, active compounds read low 1 | locus YMR078C, strain ctf18, active compounds read low 0.981 | locus YMR125W, strain sto1, active compounds read low 0.995 | locus YMR129W, active compounds read low 0.98 | locus YMR205C, strain PFK2, active compounds read low 0.969 | locus YMR223W, strain ubp8, active compounds read low 1.02 | locus YMR231W, strain pep5, active compounds read low 0.99 | locus YMR307W, strain GAS1, active compounds read low 1.03 | locus YNL067W, strain RPL9B, active compounds read low 1.03 | locus YNL071W, strain lat1, active compounds read low 0.99 | locus YNL153C, strain GIM3, active compounds read low 1.03 | locus YNL183C, strain NPR1, active compounds read low 1 | locus YNL209W, strain ssb2, active compounds read low 0.994 | locus YNL233W, strain BNI4, active compounds read low 1.03 | locus YNL248C, strain rpa49, active compounds read low 0.965 | locus YNL250W, strain rad50, active compounds read low 1.01 | locus YNL271C, strain bni1, active compounds read low 0.974 | locus YNL298W, strain CLA4, active compounds read low 0.98 | locus YNL307C, strain MCK1, active compounds read low 0.993 | locus YNL322C, strain KRE1 (second series), active compounds read low 1 | locus YNL322C, strain KRE1, active compounds read low 1.01 | locus YNR049C, strain mso1, active compounds read low 0.988 | locus YNR052C, strain pop2, active compounds read low 1.03 | locus YOL006C, strain TOP1, active compounds read low 1.05 | locus YOL012C, strain htz1 1.39 | locus YOL147C, strain pex11, active compounds read low 1 | locus YOR001W, strain rrp6, active compounds read low 1.03 | locus YOR061W, strain CKA2, active compounds read low 1 | locus YOR069W, strain VPS5, active compounds read low 1 | locus YOR070C, strain gyp1, active compounds read low 1 | locus YOR080W, strain dia2, active compounds read low 0.986 | locus YOR083W, strain WHI5, active compounds read low 0.927 | locus YOR106W, strain vam3, active compounds read low 0.953 | locus YOR136W, strain idh2, active compounds read low 1.02 | locus YOR144C, strain elg1, active compounds read low 0.987 | locus YOR184W, strain ser1, active compounds read low 0.994 | locus YOR231W, strain MKK1, active compounds read low 1.03 | locus YOR265W, strain rbl2, active compounds read low 0.997 | locus YOR270C, strain vph1, active compounds read low 0.942 | locus YOR290C, strain snf2, active compounds read low 0.952 | locus YOR316C, strain cot1, active compounds read low 0.995 | locus YPL051W, strain arl3, active compounds read low 0.958 | locus YPL078C, strain atp4, active compounds read low 0.952 | locus YPL106C, strain sse1, active compounds read low 0.985 | locus YPL240C, strain hsp82, active compounds read low 0.99 | locus YPL256C, strain CLN2, active compounds read low 1.08 | locus YPR119W, strain clb2, active compounds read low 0.992 | locus YPR141C, strain kar3, active compounds read low 0.992 | locus YPR163C, strain tif3, active compounds read low 1 | locus YPR167C, strain met16, active compounds read low 0.996 | strain wtn01, active compounds read low 1.01
